# Screening results (PubChem)
# An excerpt weighted towards active compounds, which were near 8.7% of everything screened.
# G9a block – G9a (human) methyltransferase inhibition | G9a H3K9 monomethylation, AlphaScreen, 2 h | Q96KQ7 | 350,000 tested, 8.8% active | Potency, µM (highest dose often 102 µM), most hits filed as inhibitors; note: nearly all actives have a fitted effect of over 75% in size
#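 Readings reflect AlphaScreen signal from monomethyl-H3K9 antibody detection. HMT at 20 nM; substrate b-H3K9 500 nM; cofactor SAM 20 uM; 2 h RT reaction; compounds tested as titrations in qHTS with 15 min preincubation.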
# 12-LOX inh – blocks human arachidonate 12S-lipoxygenase; Potency, µM (titrated, usually from 108 µM), actives largely listed as inhibitors; 580,000 tested, 1.1% active; AID 1671190; purified 12hLO, xylenol orange hydroperoxide absorbance
#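 Hydroperoxide product was detected by ferrous iron/xylenol orange as the 573 to 405 nm absorbance ratio. Arachidonic acid at 40 uM (final) was turned over for 30 min at room temperature by 150 nM human 12hLO, pH 7.0 Hepes buffer, after 15 min compound preincubation.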
# HP1b binding inh – inhibitors of HP1-beta chromodomain binding to methylated histone tails; P83916; AlphaScreen HP1-beta / biotin-H3K9me3 peptide binding; Potency, µM (doses to about 114 µM), usual class: inhibitors; 390,000 tested, 0.56% active; AID 540317; note: nearly all actives have a fitted effect of over 70% in size
#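 AlphaScreen: HP1-beta (50 nM) preformed 30 min with biotin-H3(1-18)K9me3 peptide (50 nM) in PBS pH 7.4, 0.01% Tween-20. Compound added for 30 min at RT, then streptavidin donor/nickel chelate acceptor beads (10 ug/mL) for 30 min.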
# JMJD2A Tudor – inhibitors of human JMJD2A Tudor domain | 390,000 tested, 4.4% active | AID 504339 | Potency, µM (titrated, usually from 114 µM), actives largely listed as inhibitors | AlphaScreen JMJD2A-Tudor / H3K4me3 peptide binding | O75164; note: nearly all actives have a fitted effect of over 50% in size
# Target sequence (O75164 whole entry, looked up, the tested form may be a part): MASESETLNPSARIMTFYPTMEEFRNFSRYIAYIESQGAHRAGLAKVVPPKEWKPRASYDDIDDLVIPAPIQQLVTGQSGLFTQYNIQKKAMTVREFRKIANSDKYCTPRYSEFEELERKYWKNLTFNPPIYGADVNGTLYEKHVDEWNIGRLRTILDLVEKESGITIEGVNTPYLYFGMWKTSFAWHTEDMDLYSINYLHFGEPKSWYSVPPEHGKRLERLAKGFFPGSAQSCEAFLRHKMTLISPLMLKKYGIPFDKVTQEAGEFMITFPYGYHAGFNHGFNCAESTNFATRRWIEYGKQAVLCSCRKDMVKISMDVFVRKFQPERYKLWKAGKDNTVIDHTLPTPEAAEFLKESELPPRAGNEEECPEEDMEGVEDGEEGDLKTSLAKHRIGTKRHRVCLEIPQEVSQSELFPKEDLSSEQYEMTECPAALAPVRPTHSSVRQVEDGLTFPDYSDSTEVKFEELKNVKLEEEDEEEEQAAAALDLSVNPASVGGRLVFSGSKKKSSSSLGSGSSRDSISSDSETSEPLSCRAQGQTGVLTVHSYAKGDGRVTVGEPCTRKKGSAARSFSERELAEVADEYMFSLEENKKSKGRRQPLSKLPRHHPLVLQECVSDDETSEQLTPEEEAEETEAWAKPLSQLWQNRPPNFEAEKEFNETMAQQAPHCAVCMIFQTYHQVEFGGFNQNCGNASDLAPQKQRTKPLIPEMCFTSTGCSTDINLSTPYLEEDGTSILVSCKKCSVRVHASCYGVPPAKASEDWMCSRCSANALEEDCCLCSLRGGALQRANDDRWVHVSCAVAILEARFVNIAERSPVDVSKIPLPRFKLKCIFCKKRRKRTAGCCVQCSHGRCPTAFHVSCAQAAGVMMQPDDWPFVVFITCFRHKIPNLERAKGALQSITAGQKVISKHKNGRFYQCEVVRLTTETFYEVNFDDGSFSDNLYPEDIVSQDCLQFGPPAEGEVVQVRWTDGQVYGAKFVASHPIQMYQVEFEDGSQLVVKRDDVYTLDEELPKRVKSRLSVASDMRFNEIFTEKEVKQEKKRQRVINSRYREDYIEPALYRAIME
# BAZ2B inh – blocks human BAZ2B | AlphaScreen BAZ2B-H3K14Ac peptide displacement | Potency, µM (doses to about 114 µM), usual class: inhibitors | 360,000 tested, 4.4% active | AID 504333; note: nearly all actives have a fitted effect of over 60% in size
#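 Protein-peptide AlphaScreen: BAZ2B 50 nM, b-H3K14Ac 50 nM, 1x PBS pH 7.4 + 0.01% Tween-20. Preincubation 30 min RT; cpd 30 min RT (top 110 uM); beads 20 min RT, light-protected.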
# Sfp inh – blocks B. subtilis Sfp PPTase activity | Biochemical Sfp PPTase activity, qHTS | Potency, µM, most hits filed as inhibitors | 310,000 tested, 3.5% active | AID 1490;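 note: the enzyme is Sfp with the accession as filed and its product quenches rhodamine fluorescence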
#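 Reaction rates are the 30-min fluorescence difference (ex 525, em 598 nm) in wells containing 15 nM Sfp, 5 uM rhodamine-CoA and 12.5 uM BHQ-2-YbbR at pH 7.6 with 10 mM MgCl2.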
# A number is an active result; 0 = inactive; ? = inconclusive; - = not tested or not shown; ! = not active in a repeat; [ ] = dose if it differs, or a comment. Calls come from the whole dose curve; as a rule, active = well fitted curve in the direction sought with a large enough effect; inconclusive = small, poorly fitted or top-dose-only effect, or another doubt; inactive = no such curve, though single readings can be large; an effect the other way counts as inactive or inconclusive.
SMILES,G9a block,12-LOX inh,HP1b binding inh,JMJD2A Tudor,BAZ2B inh,Sfp inh
O=C(NC(=S)Nc1c(Cl)cc(Cl)cc1Cl)c1ccccc1,-,35µM,-,-,-,-
Cc1ccccc1-c1cc(C(=O)Nc2sc(C)c(C)c2C(N)=O)c2ccccc2n1,?,?,?,?,?,50µM
CCCN(CC(=O)Nc1cccc(S(N)(=O)=O)c1)CC(=O)Nc1ccc(F)c(F)c1F,0,0,0,0,0,0
COc1ccc(C(=O)N2CCc3nc(C(C)C)nc(-c4ccc(OC)cc4)c3CC2)cc1,-,0,-,-,-,-
Cc1ccc(NC2CCCN(C(=O)C3CCCCC3)C2)cc1C (stereo unspecified),-,0,0,0,79µM,0
CC(=O)c1cccc(N2Cc3ccccc3C2=NC(=O)CCl)c1,31.6µM,0,0,35.5µM,0,?
COc1ccc(OC2CN(Cc3ccc(C(F)(F)F)cc3)C2)cc1,-,0[6.33 µM],-,-,-,-
COc1ccccc1N(C(=O)CCl)c1cn(C(C)=O)c2ccccc12,?,0,0,0,0,0
CCOc1cc(N2CCOCC2)c(OCC)cc1NC(=O)Cc1ccc(OC)c(OC)c1,50.1µM,0,0,?,?,0
CCCCCC(=O)NNC(=S)NC(C)=O,17.8µM,0,0,44.7µM,0,79.4µM
Cc1noc(CN2CCN(c3nc(N)nc4c3CCC4)CC(O)C2)n1 (stereo unspecified),-,0,-,-,-,-
O=C(N/N=C/c1cccs1)c1ccc(NC(=O)c2ccccc2)cc1,-,0,-,-,-,-
Cc1[nH]c(C)c(S(=O)(=O)NCCC(=O)NCc2ccc(F)cc2)c1C(=O)N1CCCC1,-,0,-,-,-,-
CCOC(=O)c1[nH]c(C)c(C(=O)NCC2CCCO2)c1C (stereo unspecified),0[2.33 µM],0,0,0,0,0
O=C(Nc1cccc(S(=O)(=O)NC2=NCCC2)c1)c1cc(Cl)ccc1[N+](=O)[O-],50µM,-,0,0,0,-
Cc1cc(C)c2c(N)c(C(=O)N3CCN(c4ncccn4)CC3)sc2n1,?,?,0,39.8µM,0,0
CC(C(=O)N(C)C1CCS(=O)(=O)C1)N1C(=O)/C(=C/c2cccs2)SC1=S (stereo unspecified),0,?,0,?,0,0
COc1cc(CN2CCC(C)CC2)ccc1OCc1ccccc1,?,?,?,25µM,?,0
O=S(=O)(NCCN1CCOCC1)c1ccc(F)c(Cl)c1,0,20µM,0,14µM,0,0
COc1ccc(CCC(=O)N2CCCCCC2CN2CCC(OC)CC2)cc1 (stereo unspecified),-,0,-,-,-,-
CCc1ccc2nc(N(CCCN(C)C)C(=O)c3ccc(S(=O)(=O)N4CCCc5ccccc54)cc3)sc2c1,39.8µM,?,?,44.7µM,?,35.5µM
Cc1noc([C@@H]2CN(C(=O)c3ccc4cc[nH]c4c3)C[C@H]2CO)n1,-,0,-,-,-,-
CCOC(=O)N1CCN(C(=O)COc2ccc(S(=O)(=O)NC(C)C)cc2)CC1,45µM,0,0,0,0,0
O=C(NC1CCN(S(=O)(=O)c2cccc(F)c2F)CC1)C1CC1,-,0,-,-,-,-
CCCOc1ccc(C(=O)Cc2ccccc2)cc1,-,0,-,-,-,-
SMILES,G9a block,12-LOX inh,HP1b binding inh,JMJD2A Tudor,BAZ2B inh,Sfp inh
O=C(c1ccccc1Cl)N1CCC(c2nn(-c3ccc(Cl)cc3)c(=O)[nH]2)CC1,-,35µM,-,-,-,-
COc1ccccc1NC(=O)c1nc(S(=O)(=O)Cc2ccccc2)ncc1Cl,17.8µM,0,0,0,0,0
COc1ccc(N2CCN(C(=O)c3ccc(S(=O)(=O)N4CCOCC4)cc3)CC2)cc1,8.9µM,?,0,0,0,0
CN(C)c1ccc(NC(=O)c2ccc3c(c2)NC(=O)CS3)cc1,-,0,-,-,-,-
Cc1ccc(S(=O)(=O)N2CCOCC2)cc1NC(=O)CNC(C)c1ccccc1 (stereo unspecified),-,0,?,1.3µM,-,-
COc1cccc(/C=C2/SC(=S)N(CCC(=O)N3CCOCC3)C2=O)c1,?,0,0,56.2µM,0,0
CN(CCNC(=O)c1cn(C)c2ccc(S(=O)(=O)N3CCCC3)cc2c1=O)CCc1ccccc1,2.24µM,0,0,0,0,0
Cc1nc(N2CCCC2)ncc1C(=O)N1CCN(c2ccccc2F)CC1,0[12.7 µM],0,0,0,0,-
CC(C)c1ccc(NC(=O)C(c2ccccc2)N(Cc2ccco2)C(=O)CC2NC(=O)NC2=O)cc1 (stereo unspecified),14.1µM,0,0,0,?,0
CCN(CC)c1nc2ccccc2[nH]1,0,0,0,0,0,0
CCCC1=[N+](CC(C)=O)CCn2c(C)ccc21,31.6µM,0,0,0,0,0
COc1ccc2[nH]c(=O)c(NC(N)=S)nc2c1,0[2.33 µM],?,0,0,0,35µM
Cc1cc(C)cc(C2(CNC(=O)C3CC4(CCNCC4)CN3)CCCC2)c1 (stereo unspecified),-,0,-,-,-,-
Cc1ccc(-c2ccccc2NC(=O)C2C3C=CC(C3)C2C(=O)O)o1 (stereo unspecified),?,0,0,0,56µM,25µM
O=c1cc(CSc2nnnn2-c2ccccc2)[nH]n1-c1ccc(Cl)cc1,-,40µM,-,-,-,-
COc1ccc(C(=O)OCC(=O)Nc2sccc2C(N)=O)cc1OC,-,0,0,0,0,0
CN1CCC(=NNC(=O)C(=O)Nc2cccc(Br)c2)CC1,0,0,0,22µM,0,0
N#CC1=C2SCN(Cc3ccco3)CN2C(=O)CC1c1c(F)cccc1Cl (stereo unspecified),1.6µM,?,?,14µM,0,2.8µM
COc1cccc(-n2c(Cc3cc(=O)[nH]c(=O)[nH]3)nnc2SC(C)C)c1,39.8µM,0,0,0,0,0
O=C(COC(=O)c1ccc(Br)o1)Nc1ncc([N+](=O)[O-])s1,3.16µM,0,0,?,?,-
Cc1ccccc1-n1c(SCC(=O)N2CCN(c3ccccc3)CC2)nnc1-c1ccncc1,45µM,0,0,0,0,0
CCC1(C)Cc2c(C#N)c(N)n(-c3ccccc3)c(=S)c2CO1 (stereo unspecified),0,?,0,0,0,0
CCc1nnc(NC(=O)Cc2ccc(OC)c(S(=O)(=O)N3CCOCC3)c2)s1,-,0,-,-,-,-
COc1ccc(CNc2oc(COc3cccc(C)c3)nc2C#N)cc1,5µM,?,?,?,14µM,-
C=CCOc1cccc(C(=O)Nc2ncn[nH]2)c1,?,0,0,0,56µM,0
SMILES,G9a block,12-LOX inh,HP1b binding inh,JMJD2A Tudor,BAZ2B inh,Sfp inh
COCCCNC(=O)N1CCCOCCNC(=O)[C@@H]2CCC[C@@H]21,-,0,-,-,-,-
Fc1ccc(-c2csc(NCC3CCCO3)n2)cc1 (stereo unspecified),-,0,-,-,-,-
CCn1c(C(C)NC(=O)c2cccc(C)c2)nc2ccccc21 (stereo unspecified),?,0,0,0,0,0
Cc1c(C(N)=O)sc(N)c1C(=O)OC(C)C,39.8µM,0,0,0,0,0
O=C1CC(c2ccc(S(=O)(=O)N3CCCCC3)cc2)CN1 (stereo unspecified),0,0,0,0,0,0
COc1ccc(Nc2ccc(C(F)(F)F)cc2[N+](=O)[O-])cn1,?,?,?,56µM,40µM,0
COCC1CCN(C(=O)C2CCCN(C(=O)c3ccccc3)CCC(=O)NCC2)CC1 (stereo unspecified),-,0,-,-,-,-
